Rows were chosen to be rich in hits. Some 5.1% of all compounds tested hit in one or more screens of this group.
Tau ThT inhib: tau fibrillization inhibition (ThT binding); P10636; recombinant tau K18 P301L, heparin-induced fibrillization, ThT fluorescence; Potency, µM (highest dose often 57.4 µM), without a hit: at the highest dose activity, negative = inhibition, hits mostly inhibitors; 2.1% of 270,000 active; AID 1460; further: potency means the concentration at half of the fitted maximal effect; nearly all actives have a fitted effect of over 55% in size
Target sequence (P10636 561-689 P618L limits assumed): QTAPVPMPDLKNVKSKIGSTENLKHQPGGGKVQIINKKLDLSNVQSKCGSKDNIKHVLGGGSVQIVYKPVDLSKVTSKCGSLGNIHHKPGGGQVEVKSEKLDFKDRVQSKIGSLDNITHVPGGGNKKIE
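Recombinant human tau K18 fragment […] carrying P301L, 15 uM unlabeled plus 0.24 uM Alexa 594-labeled, was fibrillized with 20 uM heparin in 100 mM sodium acetate pH 7 for 6 hr at 37 C; 30 uM ThT fluorescence read after 1 hr.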
Tau FP inhib: blocks human tau fibril formation measured by polarization | P10636 | K18 P301L tau heparin fibrillization, Alexa594 FP, 6 h | Potency, µM (series often up to 57.7 µM), for the others: at the top dose activity, negative = inhibition, hits mostly inhibitors | 0.39% of 280,000 active | AID 1468; further: potency means the concentration at half of the fitted maximal effect; nearly all actives have a fitted effect of over 55% in size
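FP of Alexa 594-tau after heparin (20 uM) induction. Substrate: human K18 P301L, 15 uM unlabeled, 0.24 uM labeled. Buffer 100 mM sodium acetate pH 7. 6 hr, 37 C.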
NPSR antagonist: neuropeptide S receptor (human) antagonism, cAMP | 1% of 220,000 active | CHO-NPSR cells, cAMP TR-FRET, antagonist mode | Potency, µM (series often up to 38.3 µM), without a hit: at the highest dose activity change, negative = inhibition, actives largely listed as inhibitors | AID 1461; further: potency means the concentration at half of the fitted maximal effect; nearly all actives have a fitted effect of over 50% in size
KDM4E inh: inhibitors of human JMJD2E histone demethylase. JMJD2E catalytic domain, FDH-coupled NADH fluorescence (FDH is formaldehyde dehydrogenase). 1.6% of 230,000 active. Potency, µM (highest dose often 57.1 µM), inactives show at the top dose activity change, negative = inhibition, usual class: inhibitors; active means well fitted inhibition curve with a large enough effect, not every such curve was filed as active; inconclusive means small, poorly fitted or top-dose-only effect, or another doubt; inactive means no such curve, though single readings can be large or run the other way;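 further: potency means the concentration at half of the fitted maximal effect; 0% = wells with enzyme and -100% = buffer wells without enzyme; nearly all actives have a fitted effect of over 50% in size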
Target sequence (B2RXH2 1-337 limits assumed): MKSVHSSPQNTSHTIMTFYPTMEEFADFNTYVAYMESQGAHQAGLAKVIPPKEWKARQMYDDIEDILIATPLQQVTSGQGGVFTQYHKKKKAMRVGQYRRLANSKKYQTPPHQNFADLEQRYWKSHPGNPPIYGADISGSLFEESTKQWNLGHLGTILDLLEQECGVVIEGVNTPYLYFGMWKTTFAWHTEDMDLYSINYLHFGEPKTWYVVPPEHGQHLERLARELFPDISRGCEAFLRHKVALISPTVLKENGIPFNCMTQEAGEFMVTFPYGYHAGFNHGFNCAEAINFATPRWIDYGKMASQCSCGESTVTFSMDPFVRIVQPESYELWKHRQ
Tau fluor cs: counter-screen for tau fibril formation inhibitors | tau K18 P301L Alexa594 fluorescence, heparin fibrillization | Potency, µM (doses to about 57.7 µM), without a hit: at the highest dose activity change, negative = decrease | 0.93% of 280,000 active; further: potency means the concentration at half of the fitted maximal effect; nearly all actives have a fitted effect of over 55% in size
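Human tau K18 P301L (15 uM unlabeled, 0.24 uM Alexa 594-labeled) in 100 mM sodium acetate pH 7 with 20 uM heparin, 6 hr at 37 C. ThT 30 uM added, 1 hr ambient; Alexa 594 FP and total fluorescence read at 555/632 nm.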
PNC assembly inh: blocks assembly of the perinucleolar compartment | PC3M PTB-GFP, PNC prevalence imaging, 16 h; active compounds read low | activity change (PNC), negative = inhibition, % at 10 µM | 3.1% of 140,000 active | AID 2417;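 active means readout at or below -70, meaning at least 70% loss of cells showing the perinucleolar compartment, a nuclear body marking cancer cells; inconclusive means readout between -30 and a set limit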;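 further: plate controls were DMSO wells for no effect and camptothecin positive control wells for full effect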
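Read-out is percentage of cells bearing a perinucleolar compartment, from automated 20x imaging of fixed, Hoechst-stained PC3M PTB-GFP cells. Cells were seeded 4 h, then exposed 16 h to compound (23 nl of library stock) in duplicate plates.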
Starred values were filed as active, the others as inactive; ? = inconclusive; / = no result shown; [ ] = remark or other dose. Unless noted, the call rests on the fitted dose curve; in most records, active means well fitted curve in the direction sought with a large enough effect; inconclusive means small, poorly fitted or top-dose-only effect, or another doubt; inactive means no such curve, though single readings can be large; an effect the other way counts as inactive or inconclusive. Unless noted, on the % scale 0 is the no-effect control and ±100 the full control effect.

SMILES	Tau ThT inhib	Tau FP inhib	NPSR antagonist	KDM4E inh	Tau fluor cs	PNC assembly inh
COc1ccccc1OCC(=O)Nc1c(C(=O)c2ccc(F)cc2)oc2ccccc12	-5.2%	?	/	/	-17.1%	/
CCC(=O)Oc1c(Sc2ccc(C)cc2)c(C)nn1-c1ccccc1	?	?	/	/	-22.8%	/
O=c1c(O)c(-c2ccc(O)c(O)c2)oc2c(OC3OC(CO)C(O)C(O)C3O)c(O)cc(O)c12 (centres undefined)	14.1µM*	?	/	1.8%	-28.2%	/
CCOc1ccc(NC(=O)CSc2nnc(C(C)C)n2CC)cc1	-1.7%	15.5%	3.6%	-2.4%	3.9%	-118.9*
O=C(O)c1ccccc1NCc1ccco1	0.8%	0.0%	3.1%	?	8.7%	/
CCCCC/C=C\C=C\[C@@H](O)CCCCCCCC(=O)O	-2.4%	-6.8%	/	3.0%	0.2%	/
COc1ccccc1/C=C/C=C1N=C(/C=C/c2ccc(Cl)cc2)OC/1=O	12.6µM*	-4.3%	-14.6%	?	-9.8%	34.6
Nc1c2c(nc3ccc(Br)cc13)N(c1ccccc1)CC2	?	18.6%	-17.2%[46.1 µM]	?	14.1µM*[quencher]	34.1
Cc1ccc(CNC(=O)C2CCCN(Cc3nc(-c4cccc(C)c4)oc3C)C2)cc1 (centres undefined)	?	6.8%	/	/	-22.8%	/
COc1cccc(Nc2nc(-c3cccc(N4C(=O)c5ccccc5C4=O)c3)cs2)c1	?	?	-17.1%[46.1 µM]	-0.8%	7.94µM*[quencher]	77.8
COc1cc(NC(=O)c2cnc(N)s2)cc(C(=O)Nc2cccc(C(F)(F)F)c2)c1	-0.2%	?	2.8%	20µM*	-29.3%	/
CCc1ccc(C2CC(=O)Nc3cc4c(cc32)OCO4)cc1 (centres undefined)	-7.9%	1.4%	/	/	-16.8%	/
CCCCS(=O)CC(COc1ccc(Cl)cc1)OC(=O)c1ccccc1 (centres undefined)	-10.1%	-3.9%	-29.4%[46.1 µM]	-8.8%	-2.1%	-119.5*
COc1ccc(CNC(=O)c2sc(=S)n(-c3ccccc3)c2N)cc1	/	3.7%[0.0958 µM]	1.7%	?	-0.2%[0.0958 µM]	/
CC(=O)O[C@@H](C)C#C[Si](C)(C)c1ccccc1	-0.1%	-0.3%	/	0.8%	-2.1%	/
O=C(COc1ccccc1-c1ccccc1)N/N=C/c1ccc2ccccc2c1	1.3%	?	4.4%	?	-10.0%	-116.4*
CCOc1cccc(-c2nnc3sc(-c4cc(OC)c(OC)c(OC)c4)nn23)c1	-2.9%	-5.8%	-15.9%[46.1 µM]	-5.9%	0.8%	25.5
CNCC(=O)NCC(=O)N[C@@H](Cc1ccccc1)C(=O)N[C@@H](CC(C)C)C(=O)O	4.5%	-2.0%	/	/	-0.8%	/
O=C(Nc1cc(C(=O)Nc2ccc(S(=O)(=O)O)cc2S(=O)(=O)O)cc(C(=O)Nc2ccc(S(=O)(=O)O)cc2S(=O)(=O)O)c1)Nc1cc(C(=O)Nc2ccc(S(=O)(=O)O)cc2S(=O)(=O)O)cc(C(=O)Nc2ccc(S(=O)(=O)O)cc2S(=O)(=O)O)c1	?	14.1µM*	-10.7%[46.1 µM]	?	-6.2%	/
CCCCC1=CC2=C(c3ccco3)C(=O)C(C)(OC(=O)c3ccc(OC)cc3)C(=O)C2=CN1C1CCCCC1 (centres undefined)	?	-0.6%[11.6 µM]	10µM*	?	-6.8%[11.6 µM]	/
CCOc1ccc(CCNC(=O)c2ccc(C)c(-n3cnc4cccnc43)c2)cc1	1.1%	2.2%	/	/	-4.9%	/
CCCN1C2CCCC1CC(NC(=O)Nc1cccc(C(C)=O)c1)C2 (centres undefined)	-3.7%	-6.3%	-0.9%[46.1 µM]	4.5%	-4.0%	?
Cc1ccccc1C(=O)Nc1sc(C)c(C)c1C(=O)c1ccccc1	7.4%	0.1%	-24.1%[46.1 µM]	2.7%	6.5%	16.7
CCOP(=O)(c1ccccc1)c1nc(-c2ccccc2C)oc1N1CCCCC1 (centres undefined)	?	-2.7%	10µM*	?	-22.3%	3.4
S=C(Nc1ccc2cn[nH]c2c1)Nc1ccccc1Cl	14.1µM*	-15.3%	7.0%	0.7%	?	?
SMILES	Tau ThT inhib	Tau FP inhib	NPSR antagonist	KDM4E inh	Tau fluor cs	PNC assembly inh
CC(C)Cn1c(=O)c2sccc2n2c(CCCC(=O)NC3CCCCC3)nnc12	5.8%	2.3%	/	/	-3.4%	/
COc1ccc(C(=O)[C@]2(C)C=C(c3ccc(OC)cc3)[C@H](C)C2)cc1	-8.4%	-4.5%	/	-6.6%	-12.8%	/
COC(=O)c1ccccc1NC(=O)c1cnc(Nc2ccc(OC)cc2)c2ccccc12	?	0.3%	/	/	4.47µM*[quencher]	/
O=C(N/N=C/c1c[nH]c2ccccc12)c1ccn[nH]1	?	10.0%	-4.3%	-7.0%	-3.5%	/
COc1cn(CC(=O)Nc2ccccc2)c(CN2CCCCC2)cc1=O	-8.2%	-0.7%	/	/	-11.8%	/
COc1ccc(NC(=O)C(NS(=O)(=O)c2ccc3c(c2)CCCC(=O)N3)C(C)C)c(OC)c1 (centres undefined)	-9.6%	0.9%	/	/	-11.7%	/
COc1ccc(OC)c(-c2csc(NC(=O)CSc3ccc([N+](=O)[O-])cc3)n2)c1	?	-3.8%	-19.7%	-5.4%	11.2µM*[quencher]	?
O=C(Cc1ccccc1)NNc1c2ccccc2nc2ccccc12	?	10.2%	-36.9%	?	?	/
O=[N+]([O-])c1ccc(N2CCN(C(=S)Nc3cccc(F)c3)CC2)cc1	15.8µM*	-6.8%	-27.0%	-7.8%	?	/
Cn1cccc1/C=C1\CC(C(C)(C)C)C/C(=C\c2cccn2C)C1=O (centres undefined)	?	8.9%	10µM*	1.3%	-15.5%	0.2
O=[N+]([O-])c1ccc(NC2CCN(Cc3ccccc3)CC2)c([N+](=O)[O-])c1	?	1.7%	-19.4%	8.5%	-25.9%	/
O=C1NN(c2ccccc2)C(=O)/C1=C\c1coc2ccc(O)cc2c1=O	14.1µM*	-13.1%	-40.5%	-1.0%	?	/
CCC(=O)Nc1cccc(NC(=O)c2cccc([N+](=O)[O-])c2C)c1	0.7%	-10.0%	22.9%	-5.5%	-8.1%	-20.2
O=C(O)c1ccc(S(=O)(=O)c2ccc3c(c2)C(=O)N(CC2CCCO2)C3=O)cc1 (centres undefined)	-1.6%	6.1%	-7.7%[46.1 µM]	2.0%	-2.1%	-100.0*
CCC1S/C(=N/C(=O)NC2CCCCC2)NC1=O (centres undefined)	-6.6%	-12.0%	-1.3%[46.1 µM]	-3.2%	-8.1%	-5.3
Cn1cc(Cl)c(C(=O)NNC(=S)NC2CCCCC2)n1	-13.2%	-0.3%	8.0%	?	-8.5%	-109.0*
COc1ccc(-c2cc(C(=O)Nc3sc4c(c3C(N)=O)CCC(C)C4)no2)cc1 (centres undefined)	?	-11.8%	/	/	-10.2%	/
O=C(C[n+]1ccccc1)c1ccc(NC(=O)c2ccccc2)cc1	-15.5%	-2.4%	-10.7%	-18.8%	-16.9%	/
CCOc1cc(C(=O)Nc2ccc3nc(Nc4cccc(Cl)c4)cc(C)c3c2)cc(OCC)c1OCC	?	-6.8%	/	/	2.24µM*[quencher]	/
CCOC(=O)c1c(C)c(C)n(Cc2cccc(OC)c2OC)c1C	25.1µM*	?	-11.2%	0.6%	-26.9%	-16.8
COc1ccccc1NC(=S)NNC(=O)c1ccc(O)cc1	-2.1%	-4.0%	3.5%[46.1 µM]	1.8%	-6.5%	37.4

Screening data as filed in PubChem BioAssay.
